# Test results: PubChem BioAssay
# Several values for one entry are separate records, joined by “and”; a condition that tells them apart may be missing. Equal values may be shown once. Activity calls are given as the source filed them.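 Rule for the calls, unless noted: active = compounds whose cell count with miR-34 switched on is under 0.7 times the count with it off; inactive = the rest.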
# What was measured:
# [1] = viability loss with induced miR-34 in A549 – imaging, A549 dox-inducible miR-34, nuclei and caspase counts, primary screen (AID 1347080); conditions: A549 miR-34 inducible, Hoechst nuclei count, 48 h; note: test concentration not given here
# [2] = MELAS cybrid and Rieske KO viability enhancers – cell-based, MELAS cybrids, Rieske KO mouse fibroblasts, CellTiter-Glo, primary screen (AID 1508586;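 active = mean z-score across replicates of 1.96 or higher in either the MELAS or the Rieske mutant cell line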;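 note: test concentration not given here; z relative to plate mean and SD of compound and empty wells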); conditions: low glucose
# [3] = galactose survival enhancers in mitochondrial complex I cybrids – cell-based, galactose medium, ATP luminescence, primary screen (AID 1645843;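 active = z-score of at least 1.8 in each of two replicates, scored against plate mean and spread of sample wells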;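 note: positive z means more ATP and so rescue of galactose-driven cybrid death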); conditions: complex I mutant cybrid cells, 72 h, stronger effect = higher value
# [4] = stronger effect = lower value, cell number ratio, induced over uninduced
# [5] = measured here: relative caspase fold change +Dox/-Dox
# [6] = measured here: total cells with miR-34 induction, stronger effect = lower value
# [7] = measured here: total cells without miR-34 induction
# [8] = MELAS cybrid survival, CellTiter-Glo 48 h, stronger effect = higher value
# [9] = Rieske KO mouse fibroblast survival, CellTiter-Glo 72 h
SMILES,"fold change [1, 4]","fold change [1, 5]","cell count [1, 6]","cell count [1, 7]","z-score [2, 8]","z-score [2, 9]",z-score [3]
COc1cc(N=C(N)N=C(N)N)cc(OC)c1,0.901 (inactive),0.269,8210,9120,0.825 (inactive),-0.341,0.61 (inactive)
CCOC(=O)c1c(C)nn(-c2ccc(OC)cc2)c1C,0.895 (inactive),0.849,7720,8620,0.662 (inactive),0.769,0.595 (inactive)
COc1cc2c(cc1-c1nnc3ccccn13)OCO2,0.908 (inactive),2.79,8030,8840,0.597 (inactive),-0.284,-0.465 (inactive)
O=C1CN(c2ncnc3nc[nH]c23)CCN1Cc1cccc(F)c1,0.802 (inactive),2.49,7800,9720,-0.258 (inactive),-0.742,-0.53 (inactive)
O=C(c1cccc2nccnc12)N1CCc2[nH]nc(COc3ccccc3)c2C1,0.845 (inactive),1.54,8640,10200,-0.113 (inactive),-0.39,-0.45 (inactive)
Cc1csc(CNc2nccc(-c3cn(C)nc3C)n2)n1,0.888 (inactive),0.815,8410,9480,-0.307 (inactive),0.16,-0.445 (inactive)
Cc1nn(C)c(C)c1-c1ccnc(N(C)Cc2cc(-c3ccccn3)no2)n1,0.81 (inactive),1.13,6820,8420,-0.553 (inactive),0.716,-0.45 (inactive)
CCCc1cn(CC2CCCN(C(=O)c3nc4ncccn4n3)C2)nn1 (stereo not given),0.866 (inactive),1.31,9000,10400,-0.289 (inactive),-0.243,-0.51 (inactive)
CCn1ncc(NC(=O)Cn2ccc(-c3ncnn3C)n2)n1,0.85 (inactive),1.24,8780,10300,0.204 (inactive),-0.374,-0.5 (inactive)
Cc1nc(NC(=O)NCC2COc3ccccc3O2)nn1C(C)C (stereo not given),0.958 (inactive),1.49,8560,8940,-0.362 (inactive),0.824,2.15 (active)
Cn1c(=O)ccc2ccccc21,0.892 (inactive),0.453,8490,9520,-0.16 (inactive),0.0614,0.32 (inactive)
Cc1cc(NC(=O)Cn2cc(-c3cccc4cccnc34)cn2)n(C)n1,0.876 (inactive),0.926,8830,10100,-0.478 (inactive),-0.249,-0.585 (inactive)
COc1ccc(CC(C)NCC(O)c2ccc(O)c(NC=O)c2)cc1 (stereo not given),0.94 (inactive) and 0.989 (inactive),1.58 and 0.394,10500 and 8090,11200 and 8180,0.143 (inactive),-0.0828,-0.17 (inactive)
COc1cc(OC)c(-c2nnc3ccccn23)cc1OC,0.917 (inactive),1.49,9720,10600,-0.104 (inactive),0.208,-0.52 (inactive)
COc1ccc(OC)c2c1c(C)cc(=O)n2C,0.823 (inactive),0.693,8060,9790,-0.469 (inactive),0.131,-0.615 (inactive)
CC(C)n1cc(-c2cc(C(=O)N(C)Cc3ccncc3)c3cc(F)ccc3n2)cn1,0.953 (inactive),1.49,7910,8290,-1.09 (inactive),0.3,-0.295 (inactive)
CN1CCC(CN(C)Cc2ccc(-c3nc(-c4cccnc4)cc(=O)[nH]3)cc2)CC1,0.831 (inactive),1.62,8360,10100,0.139 (inactive),0.0765,-0.51 (inactive)
Cc1ncsc1-c1ccn(CC(=O)Nc2ccnn2C2CCCCC2)n1,0.823 (inactive),0.676,7140,8680,-0.424 (inactive),0.121,-0.57 (inactive)
CCn1nccc1NC(=O)Cn1cc(-c2ccc(C(=O)N3CCCC3)cn2)cn1,0.832 (inactive),1.64,7850,9430,0.812 (inactive),-0.539,-0.57 (inactive)
Nc1ncccc1OCc1ccccc1,0.764 (inactive),0.403,7870,10300,-0.968 (inactive),-0.912,-0.165 (inactive)
O=C(NCCc1nc2ccc(F)cc2[nH]1)c1cnccn1,0.896 (inactive),1.56,8500,9500,0.845 (inactive),-0.308,-0.435 (inactive)
Cc1ccc2c(C(=O)N(C)C(C)C)cc(-c3cnc(C(C)C)nc3)nc2c1,0.942 (inactive),1.5,7480,7940,0.549 (inactive),0.778,-0.485 (inactive)
CN(CCn1cccn1)Cc1ccc(-c2nc(-c3cccnc3)cc(=O)[nH]2)cc1,0.951 (inactive),1.22,8710,9150,-0.265 (inactive),0.251,0.18 (inactive)
CC(=O)NCC(=O)N1CCN(Cc2ccc3c(c2)OCO3)C(=O)C1,0.905 (inactive),1.72,8860,9790,0.0526 (inactive),-0.343,-0.565 (inactive)
CC1(C)OC2CO[C@@]3(COS(N)(=O)=O)OC(C)(C)OC3C2O1 (stereo not given in full),0.947 (inactive) and 0.976 (inactive),1.9 and 0.922,9570 and 9420,10100 and 9650,1.94 (inactive),-0.659,1.01 (inactive)
CC(=O)NCCc1ccc(S(N)(=O)=O)cc1,0.918 (inactive),0.641,7840,8540,0.668 (inactive),-0.256,-0.065 (inactive)
c1nc(N2CCOCC2)c2[nH]cnc2n1,0.913 (inactive),0.416,8460,9270,-0.198 (inactive),-0.176,1.15 (inactive)
NCC(=O)Nc1ccc(OCc2ccccc2)cc1,0.851 (inactive),0.248,8020,9430,1.42 (inactive),-0.396,-1.35 (inactive)
Cc1csc2ncnc(-c3cccc4ncccc34)c12,0.896 (inactive),0.971,7440,8300,0.0854 (inactive),-0.504,-0.49 (inactive)
CC(C)n1cc(-c2cc(C(=O)N(C)Cc3cccnc3)c3cc(F)ccc3n2)cn1,0.861 (inactive),1.63,9060,10500,-0.238 (inactive),0.816,-0.535 (inactive)
